For part of these data: Potency and affinity values are given separately.
Tests used:
Staphylococcus aureus = test: Antibacterial activity against Staphylococcus aureus MRSA ATCC 43300 (CO-ADD:GP_020); MIC in CAMBH media using NBS plates, by Resazurin F(560/590); type: functional; settings: Concentration 20 uM, ASSAY_TEST Inhibition of Bacterial Growth, detection method Resazurin, Fluorescence (ex560/em590), MEDIA CAMHB, plate type 384well, CORNING #3640, time 18 hr
Acinetobacter baumannii = test: Antibacterial activity against Acinetobacter baumannii ATCC 19606 (CO-ADD:GN_034); MIC in CAMBH media using NBS plates, by Resazurin F(560/590); type: functional; settings: Concentration 20 uM, ASSAY_TEST Inhibition of Bacterial Growth, detection method Resazurin, Fluorescence (ex560/em590), MEDIA CAMHB, plate type 384well, CORNING #3640, time 18 hr
Escherichia coli = test: Antibacterial activity against Escherichia coli ATCC 25922 (CO-ADD:GN_001); MIC in CAMBH media using NBS plates, by Resazurin F(560/590); type: functional; settings: Concentration 20 uM, ASSAY_TEST Inhibition of Bacterial Growth, detection method Resazurin, Fluorescence (ex560/em590), MEDIA CAMHB, plate type 384well, CORNING #3640, time 18 hr
Klebsiella pneumoniae = settings: Concentration 20 uM; ASSAY_TEST Inhibition of Bacterial Growth; detection method Absorption (OD600); MEDIA CAMHB; plate type 384well; NBS; CORNING #3640; time 18 hr
Candida albicans = settings: 20 µM
Cryptococcus neoformans = settings: Concentration 20 uM; ASSAY_TEST Inhibition of Fungal Growth; detection method Resazurin; Absorption (OD600-OD570); plate type 384well; NBS; CORNING #3640

SMILES	Inhibition (Staphylococcus aureus)	Inhibition (Acinetobacter baumannii)	Inhibition (Escherichia coli)	Inhibition (Klebsiella pneumoniae)	Inhibition (Candida albicans)	Inhibition (Cryptococcus neoformans)
C=CCSC(CC)(CC)C(N)=O	1.95%	-2.06%	-8.58%	10.13%	1.53%	7.21%
COc1ccc(C2=NC(=O)NC2c2ccc(OC)cc2)cc1 (stereo not drawn)	6.62%	10.45%	-0.66%	17.66%	6.15%	-4.19%
CN1CCC(=C(c2ccc(Cl)cc2)c2ccccn2)CC1.O=C(O)/C=C\C(=O)O [CYCLIRAMINE MALEATE]	6.43%	-10.18%	9.66%	13.03%	1.65%	-5.61%
CCCCCC(=O)C(=O)c1ccc(O)cc1O	10.4%	8.8%	-2.2%	16.02%	6.66%	-6.56%
CCn1c2ccccc2c2c3ncc4cccn4c3ccc21	-13.6%	-8.64%	1.37%	9.08%	32.4%	-7.68%
Cc1ccccc1N=C(S)Nc1ccccn1	-11.3%	17.16%	-8.87%	16.17%	15.5%	4.14%
Cc1cc(NC(=O)c2ccccc2)c(Cl)cc1N	13.14%	13.32%	3.07%	14.81%	3.76%	-3.43%
O=C(O)/C=C\C(=O)Nc1ccc(-c2ccccc2)cc1	-11.84%	13.91%	-6.62%	15.61%	23%	-5.96%
Cc1cccc(NC2=C(C#N)C(=O)NC3(CCCC3)S2)c1	-0.83%	-3%	-9.49%	8.76%	11%	1.34%
COC(=O)c1cncc(C)c1	18.5%	-13.2%	14.23%	15.45%	0.39%	-1.27%
CS/C(=C\c1ccc(C(=O)c2ccc(C)cc2)n1C)[S+](C)[O-] (stereo not drawn)	7.5%	7.53%	1.09%	18.35%	3.75%	1.32%
CC1OC1c1ccc(-c2ccc(C3OC3C)cc2)cc1 (stereo not drawn)	3.27%	-0.69%	9.33%	23.63%	7.55%	-6.65%
Clc1ccccc1-c1nc(-c2ccncc2)no1 [PIFEXOLE]	2.18%	-11.63%	7%	9.18%	12.7%	-16.63%
Oc1ccccc1Nc1ccccn1	8.12%	-5.24%	13.47%	16.23%	1.04%	-3.55%
O=C(Nc1ccc(NC(=O)c2ccncc2)cc1)c1ccncc1	23.04%	-1.2%	8.24%	15.75%	1.6%	-0.9%
Cc1cc(NC(=O)Nc2cc(Cl)ccc2C)no1	-16.99%	4.24%	-3.34%	4.74%	19.4%	-2.52%
Cn1ncc2c(Nc3ccc([N+](=O)[O-])cc3)nc(Cl)nc21	-16.06%	3.27%	-14.4%	-8.72%	-1.97%	-3.09%
c1ccc(Sc2ncnc3ccccc23)cc1	3.09%	-14.3%	12.91%	8.16%	2.99%	-14.16%
O=C1/C(=C/c2ccc([N+](=O)[O-])cc2)CCc2ccccc21	6.03%	-4.9%	11.7%	8.24%	3.4%	-8.15%

SMILES	Inhibition (Staphylococcus aureus)	Inhibition (Acinetobacter baumannii)	Inhibition (Escherichia coli)	Inhibition (Klebsiella pneumoniae)	Inhibition (Candida albicans)	Inhibition (Cryptococcus neoformans)
Fc1ccc(-c2cc(-c3cccs3)cc(-c3ccccc3)n2)cc1	2.48%	12.33%	-3.88%	7.87%	6.36%	-7.45%
CCCCCn1cnc2c(S)nc(N)nc21	4.88%	-14.99%	12.21%	5.23%	1.29%	-16.43%
COc1ccc(C(=S)N2CCN(c3ccccc3Cl)CC2)cc1OC	21.01%	9.29%	8.55%	6.8%	6.76%	-9.03%
Oc1nccc(SCc2ccc(Cl)cc2Cl)n1	9.05%	6.51%	5.78%	11.54%	6.12%	-13.08%
CC1=NCC(C)c2ccccc21 (stereo not drawn)	18.64%	-4.26%	9.51%	8.39%	-2.04%	-2.64%
COc1ccc(Br)c2c1C(=O)CC2	10.21%	-14.67%	12.53%	-2.44%	20.7%	-15.03%
N#Cc1cnn(-c2cccc(Cl)c2)c1-n1cccc1	7.59%	-21.29%	14.62%	3.39%	9.39%	-16.73%
CC1(C)CC[C@]2(C(=O)n3ccnc3)CC[C@]3(C)[C@H](C(=O)C=C4[C@@]5(C)C=C(C#N)C(=O)C(C)(C)[C@@H]5CC[C@]43C)[C@@H]2C1	-14.27%	-18.52%	7.42%	10.75%	4.81%	-0.45%
COc1cc2oc3cc(C)oc(=O)c3c2cc1OC	14.15%	0.41%	8.42%	14.11%	1.88%	-16.92%
COc1c(NC=O)c2c(c([N+](=O)[O-])c1OC)C(=O)OC2	1.34%	7.55%	3.05%	24.74%	5.38%	2.82%
NC(=O)NC(=O)c1nccnc1C(=O)O	4.42%	-16.67%	10.6%	1.89%	0.76%	-7.91%
CCC(CC)NCCOC(=O)c1ccc([N+](=O)[O-])cc1	-1.24%	-9.59%	5.41%	5.67%	0.5%	-8.44%
c1cncc(-c2nc3ccccc3s2)c1	-7.01%	4.56%	-11.97%	2.37%	4.69%	25.76%
C1=Cc2ccccc2Nc2ccccc21 [IMINOSTILBENE]	-1.85%	-14.24%	12.01%	3.59%	3.51%	-15.72%
O=[N+]([O-])c1ccc(Sc2ncccn2)c([N+](=O)[O-])c1	-0.05%	-11.01%	5.58%	8.38%	12.9%	-3.06%
O=C(Nc1csnn1)c1csnn1	-7.63%	-6.51%	-0.35%	-1.22%	2.96%	1.57%
CC(=O)NC1(C(=O)O)CCCC1	8.27%	-6.77%	8.7%	15.18%	4.3%	0.8%
CCOC(=O)c1csc(-c2ccc(COC(=O)c3ccccc3)o2)n1	13.59%	3.92%	-0.69%	10.14%	4.97%	-13.35%
Cc1cc(O)c2cc(C(=O)c3ccccc3)ccc2n1	13.49%	5.7%	2.87%	7.32%	2.58%	-7.43%

— ChEMBL document CHEMBL4296182, “CO-ADD screening of NIH NCI Diversity Set V”
